This note sets out measurements from PubChem BioAssay (NCATS).

The structures appear in SMILES notation. Inconclusive results are not listed. Activity calls are given as the source filed them. Calls come from the whole dose curve; as a rule, active = well fitted curve in the direction sought with a large enough effect; inconclusive = small, poorly fitted or top-dose-only effect, or another doubt; inactive = no such curve, though single readings can be large; an effect the other way counts as inactive or inconclusive. *1 amine or outer side, *2 acyl side, *3 side chain or, on linkers, in order; H or OH if unused. Where a SMILES comes first, the peptide text is derived from it. [ ]: non-standard residue; d: D form. X13 = O=C(C(CC(O)CO)O[*:1])[*:2]; NMeV = CN[CH](C(=O)O)C(C)C; NMeA = CN[CH](C)C(=O)O; βAla = NCCC(=O)O

The target of test [1] is Glutathione peroxidase 1 (Homo sapiens) (UniProt P07203). Kind of test: Primary qHTS Assay for Inhibitors of Recombinant Selenoprotein Glutathione Peroxidase 1 (GPX1) (AID 1845191). Note: nearly all actives have a fitted effect of over 65% in size. The settings on record: recombinant GPX1, GR-coupled NADPH fluorescence, 15 min; series mostly up to 27.7 µM. An outline of the steps: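 GPX1 10 nM, GR 100 nM, GSH 1 mM, NADPH 0.5 mM, CHP 0.5 mM (final). 30-min cpd preincubation, RT. Ex340/Em450 read t=0, t=15 min.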
Glutathione peroxidase 1 (Homo sapiens), sequence (P07203 whole entry, looked up): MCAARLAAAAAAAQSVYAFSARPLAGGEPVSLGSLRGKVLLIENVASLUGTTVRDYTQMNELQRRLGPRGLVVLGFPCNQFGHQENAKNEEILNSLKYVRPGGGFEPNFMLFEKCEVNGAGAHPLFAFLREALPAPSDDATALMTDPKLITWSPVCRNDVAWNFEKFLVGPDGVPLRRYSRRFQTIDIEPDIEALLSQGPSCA
For orientation: In qHTS, concentration-response curves come from the screen itself.

The target of test [2] is Phospholipid hydroperoxide glutathione peroxidase GPX4 (Homo sapiens) (UniProt P36969). Kind of test: Primary qHTS Assay for Inhibitors of Recombinant Selenoprotein Glutathione Peroxidase 4 (GPX4) (AID 1845192). Note: nearly all actives have a fitted effect of over 65% in size. The settings on record: recombinant GPX4, GR-coupled NADPH fluorescence, 15 min; series mostly up to 27.8 µM. An outline of the steps: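 qHTS, GR-coupled: GPX4 200 nM + cpd 30 min RT → GSH 1 mM, NADPH 0.5 mM, GR 100 nM → CHP 0.5 mM start; fluor 340/450 at t0 and t15 min; no-enzyme wells as control.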
Phospholipid hydroperoxide glutathione peroxidase GPX4 (Homo sapiens), sequence (P36969 whole entry, looked up): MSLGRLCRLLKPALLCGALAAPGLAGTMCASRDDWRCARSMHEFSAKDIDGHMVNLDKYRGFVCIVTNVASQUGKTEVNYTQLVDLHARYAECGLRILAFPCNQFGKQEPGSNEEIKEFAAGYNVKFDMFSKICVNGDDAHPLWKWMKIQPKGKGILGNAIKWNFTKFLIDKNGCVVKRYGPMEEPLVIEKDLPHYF

The target in test [3] is Luciferin 4-monooxygenase (Photinus pyralis) (UniProt P08659). The experiment in a line: Primary firefly luciferase (FLuc) qHTS assay for identification of artifact compounds. (AID 1845220). Note: nearly all actives have a fitted effect of over 60% in size. The settings on record: purified firefly luciferase, luminescence, 5 min; series mostly up to 54.1 µM. In short, it runs like this:
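Reaction readout was CCD-imaged luminescence, taken 5 min after adding 10 nM purified firefly enzyme to compound-treated wells holding 10 uM luciferin and ATP in pH 7.6 buffer.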

Test [4] in a line: Primary fluorescence-based thiol-reactive (MSTI) qHTS assay for identification of artifact compounds. (AID 1845221). Note: nearly all actives have a fitted effect of over 65% in size. Note: potency is the fitted concentration of half-maximal effect. The settings on record: MSTI thiol-reactivity probe, 1 h; series mostly up to 53.8 µM. In short, it runs like this:
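In PBS pH 7.4 with 2% DMSO, each compound met 4 uM MSTI for one hour at ambient temperature, shielded from light, before fluorescence detection.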

Take `COc1cc2nc(=NC(=O)c3cccnc3)n3c(c2cc1OC)NCC3`: the Potency result in test [1], in test [2], in test [3] and in test [4] was “inactive” each time.

On to `COc1cc(CO)cc(OC)c1O[C@@H]1O[C@H](CO)[C@@H](O)[C@H](O)[C@H]1O`, for which the Potency entry in test [1], in test [2], in test [3] and in test [4] was “inactive” each time.

For `C=C(C(=O)O)[C@@H]1CC[C@@]2(C)CCC[C@@](C)(O)[C@@H]2C1`, the Potency entry in test [1], in test [2], in test [3] and in test [4] was “inactive” each time.

With `CC1=C2CC(C)(C)CC2C(O)C2=C(C1)C(=O)OC2O` (stereo not drawn), the Potency entry in test [1], in test [2], in test [3] and in test [4] was “inactive” each time.

Take `Cc1ccc(-c2c(-c3nn(C)c4ncnc(N5CCC(N6CCCCC6)C5)c34)cnn2C)cc1` (stereo not drawn): the Potency result in test [1], in test [2], in test [3] and in test [4] was “inactive” in each case.

In the case of `CC1(CO)CCCC2(C)C1C(OC(=O)c1ccccc1)CC1C(=O)OCC12O` (stereo not drawn), the Potency entry in test [1], in test [2], in test [3] and in test [4] was “inactive” throughout.

Turning to `C=C(COC(=O)C(C)C)C1Oc2cc(C(C)=O)ccc2C1OC(=O)C(C)C` (stereo not drawn), the Potency entry in test [1], in test [2], in test [3] and in test [4] was “inactive” throughout.

As to `CC(C)(O)[C@@H]1CC[C@]2(CO)[C@@H](O)CC[C@](C)(O)[C@H]2[C@@H]1O[C@@H]1O[C@H](CO)[C@@H](O)[C@H](O)[C@H]1O`, the Potency entry in test [1], in test [2], in test [3] and in test [4] was “inactive” in each case.

`CC1CCC2(C(=O)OC3OC(CO)C(O)C(O)C3O)CCC3(C)C(=CCC4C5(C)CCC(O)C(C)(CO)C5CCC43C)C2C1(C)O` (stereo not drawn): the Potency result in test [1], in test [2], in test [3] and in test [4] was “inactive” in each case.

For the compound `Cc1cccc(-c2nn3c(c2-c2ccnc4ccc(C(N)=O)cc24)CCC3)n1`, the Potency result in test [1], in test [2], in test [3] and in test [4] was “inactive” each time.

`COc1cc(OC)cc(-c2ccc3c(-c4ccc(F)cc4)[nH]nc3n2)c1`: the Potency result in test [1], in test [2], in test [3] and in test [4] was “inactive” throughout.

Consider `C/C=C/C(=O)OC1/C=C/C(O)C(OC(C)=O)CCC(=O)OC1C` (stereo not drawn), for which the Potency result in test [1], in test [2], in test [3] and in test [4] was “inactive” in each case.

For the compound `O=C(O)C(Cc1ccccc1)NC(=O)C1CCCN1` (stereo not drawn) (H-Pro-Phe-OH; configuration not given here), the Potency entry in test [1], in test [2], in test [3] and in test [4] was “inactive” throughout.

For the compound `COc1cc(O)cc2c1C(=O)OC(C)CCCCCCC2` (stereo not drawn), the Potency result in test [1], in test [2] and in test [3] was “inactive” each time. In addition, the Potency in test [4] is 11.9 µM (active).

`CC(=O)/C=C/C1C(C)CC(O[C@@H]2O[C@H](CO)[C@@H](O)[C@H](O)[C@H]2O)CC1(C)C` (stereo partly drawn): the Potency result in test [1], in test [2] and in test [3] was “inactive” each time. Further, in test [4], the Potency was 14.7 µM (active).

As for `CC(=O)OC1C(O)/C(C)=C\C2C(OC(=O)c3ccccc3)C(C)CC2(OC(C)=O)C(OC(C)=O)C(C)/C=C/C(C)(C)C1OC(C)=O` (stereo not drawn), the Potency result in test [1], in test [2], in test [3] and in test [4] was “inactive” throughout.

Take `CCC[C@H](N[C@@H](C)C(=O)N1[C@H](C(=O)O)C[C@@H]2CCCC[C@@H]21)C(=O)O`: the Potency result in test [1], in test [2], in test [3] and in test [4] was “inactive” each time.

In the case of `COc1cc(C2CC(=O)Nc3c2cc(Br)c2ccccc32)cc(OC)c1OC` (stereo not drawn), the Potency result in test [1], in test [2], in test [3] and in test [4] was “inactive” in each case.

Consider `CC(=O)c1[nH]cc(CCC(=O)O)c1CC(=O)O`, for which the Potency entry in test [1], in test [2] and in test [4] was “inactive” throughout.

In the case of `Oc1ccccc1-c1cc(-c2ccccc2F)[nH]n1`, the Potency result in test [1], in test [2] and in test [4] was “inactive” in each case.

Turning to `COc1cc(O)c(C(=O)O)c(CCc2ccccc2)c1`, the Potency entry in test [1], in test [2] and in test [4] was “inactive” each time.

In the case of `N=C(N)c1ccc2nc(-c3cc(CC(=O)NC(CC(=O)O)C(=O)O)cc(-c4cc(S(N)(=O)=O)ccc4O)c3O)[nH]c2c1` (stereo not drawn), the Potency result in test [1] and in test [2] was “inactive” in each case. Moreover, the Potency in test [4] is 2.12 µM (active).

With `CCc1nn(CCO)c(CC)c1Oc1cc(C#N)cc(C#N)c1`, the Potency result in test [1], in test [2] and in test [4] was “inactive” in each case.

In the case of `NC(=O)NCCCC(NC(=O)Cc1ccccc1)C(=O)O` (stereo not drawn), the Potency result in test [1], in test [2] and in test [4] was “inactive” throughout.

In the case of `COc1ccc(OC2OC(CO[C@@H]3O[C@@H](C)[C@H](O)[C@@H](O)[C@H]3O)C(O)C(O)C2O)cc1OC` (stereo partly drawn), the Potency entry in test [1] and in test [2] was “inactive” each time. Besides, in test [4], the Potency was 2.32 µM (active).

On to `Cc1c(F)cc(C(=O)NC2CC2)cc1-c1ccc(C(=O)NCC(C)(C)C)cn1`, for which the Potency entry in test [1], in test [2] and in test [4] was “inactive” each time.

As for `C/C=C/C=C/C=C/C(=O)O[C@@H]1[C@@H](OC)C2=C(C(=O)N(C(CCC(=O)O)C(=O)O)C2)[C@@]2(C)CCCC(C)(C)[C@H]12` (stereo partly drawn), the Potency result in test [1], in test [2] and in test [4] was “inactive” in each case.

On to `COc1ccccc1Oc1c(NS(=O)(=O)c2ccc(C)cn2)nc(-c2ccncc2)nc1OC`, for which the Potency result in test [1], in test [2] and in test [4] was “inactive” in each case.

For the compound `N#Cc1cccc(-c2nc(-c3cccnc3)no2)c1`, the Potency result in test [1], in test [2] and in test [4] was “inactive” each time.

With `CCC(C)C1NC(=O)C2CCCN2C(=O)C(CC(O)CO)OC(=O)CCNC(=O)C(C)N(C)C(=O)C(C(C)C)N(C)C1=O` (stereo not drawn) (cyclo([X13]PI[NMeV][NMeA][βAla]); configuration not given here), the Potency entry in test [1], in test [2] and in test [4] was “inactive” in each case.
